Test results from article PMC5540273 (PLoS ONE, 2017).
Like-named read-outs stand apart in the source and are kept apart here.

Assays:
[1] = tested on: T1, TAK1; details: concentration: 1 μM, replicates: in singlicate; n = 1
T1 construct: gene MAP3K7

[2] = tested on: TAOK1; details: concentration: 1 μM, replicates: in singlicate; n = 1
[3] = tested on: TAOK2; details: concentration: 1 μM, replicates: in singlicate; n = 1
[4] = tested on: TAOK3; details: concentration: 1 μM, replicates: in singlicate; n = 1
[5] = tested on: TBK1; details: concentration: 1 μM, replicates: in singlicate; n = 1
[6] = tested on: TEC; details: concentration: 1 μM, replicates: in singlicate; n = 1
[7] = tested on: TESK1; details: concentration: 1 μM, replicates: in singlicate; n = 1
[8] = tested on: TGFBR1; details: n = 1
[9] = tested on: TGFBR2; details: concentration: 1 μM, replicates: in singlicate; n = 1
[10] = tested on: TIE1; details: concentration: 1 μM, replicates: in singlicate; n = 1
[11] = concentration: 1 μM, replicates: in singlicate
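Also: KINOMEscan kinase panel screen.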

SMILES	%Inh [1] [%]	%Inh [2] [%]	%Inh [3] [%]	%Inh [4] [%]	%Inh [5] [%]	%Inh [6] [%]	%Inh [7] [%]	%Inh [8, 11] [%]	%Inh [9] [%]	%Inh [10] [%]	%Inh ([8]; 1 µM) [%]
CCC(=O)c1c(-c2ccccc2)c2cc(Cl)ccc2c(=O)n1Cc1cc(S(C)(=O)=O)n(CCC(C)(C)O)n1	31	9	0	0	20	6	21	6	19	16	
Cc1ccc(-c2ccc3c(ccc4sc5c(c43)NC[C@@H](C)N=C5N(C)C)n2)cn1	7	0	0	0	0	9	0	0	13	0	
COc1cccc(-n2cnc3c(N)ncnc32)c1 [SKF-97416]	23	31	9	28	31	5	17	24	0	19	
O=C(Nc1n[nH]c2nc(-c3ccccc3)c(Cl)cc12)C1CC1 [SB-734909]	8	0	0	0	38	0	6	0	0	0	
Cc1nc(N(C)[C@H]2CN(C(=O)CC#N)CC[C@H]2C)c2cc[nH]c2n1	6	10	0	0	0	4	0	0	0	1	
CCCC(=O)Nc1n[nH]c2ncc(-c3cccc4ccccc34)cc12 [SB-642057]	0	0	1	1	27	15	40	14	49	0	
O=C(Nc1n[nH]c2cc(-c3ccccc3F)ccc12)C1CC1 [SB-733371]	0	52	19	24	0	0	1	0	0	0	
Cc1nnc(-c2ccc(C)c(-c3ccc(C(=O)O)cc3)c2)o1 [GW608005]	0	0	0	2	2	0	0	0	0	15	
COc1ccc(-c2cc3c(C)nc(N)nc3n([C@H]3CC[C@H](O)CC3)c2=O)cn1	21	0	0	0	90	0	7	0	6	0	
CN1C(=O)C(Nc2ccccc2)=C(c2ccccc2)C1=O [SB-300079]	0	0	34	0	21	0	2	22	0	0	
COc1cc(Nc2nccc(N3CCC(NC(=O)C4COc5ccccc5O4)C3)n2)cc(OC)c1OC (centres unmarked) [GSK1379761]	7	11	0	5	0	0	33	12	0	17	
O=C1NC(=O)C(c2ccccc2)=C1Nc1cccc(O)c1 [SB-390534]	0	30	22	18	14	0	13	6	0	22	
Cc1nnc(-c2ccc3ncn(-c4ccc(S(C)=O)cc4)c3c2)o1 (centres unmarked)	3	100	0	96.2	19	1	8	0	38	0	
Cc1c(Cn2c(C)nn3c(=O)cc(N4CCO[C@H](C)C4)nc23)cccc1C(F)(F)F [GSK2373690]	0	0	9	0	1	0	34	0	4	10	
CCC(=O)c1c(-c2ccccc2)c2cc(Cl)ccc2c(=O)n1Cc1cc(S(C)(=O)=O)n(CC(F)F)n1	0	8	11	0	24	0	11	7	0	0	
COC(=O)c1c(-c2ccccc2)c2cc(C)ccc2c(=O)n1Cc1ccccc1	0	0	0	0	0	1	0	0	0	0	
COc1ccc(-c2coc3ccc(-c4nnc(SCc5cccc(C#N)c5)o4)cc23)cc1	23	0	10	0	10	0	0	11	0	17	
Nc1n[nH]c2nnc(-c3ccccc3)c(-c3ccccc3)c12 [GW554060]	0	0	0	0	8	0	2	12	0	8	

SMILES	%Inh [1] [%]	%Inh [2] [%]	%Inh [3] [%]	%Inh [4] [%]	%Inh [5] [%]	%Inh [6] [%]	%Inh [7] [%]	%Inh [8, 11] [%]	%Inh [9] [%]	%Inh [10] [%]	%Inh ([8]; 1 µM) [%]
COc1cc(Nc2nccc(N3CCC(NC(=O)C(C)c4ccc(Cl)cc4)C3)n2)cc(OC)c1OC (centres unmarked) [GSK1379757]	0	0	0	0	14	0	27	0	0	10	
CCC(=O)c1c(-c2ccccc2)c2cc(Cl)ccc2c(=O)n1Cc1cc(S(C)(=O)=O)n(CC(N)=O)n1	0	0	15	0	12	0	0	0	0	0	
Cn1c(=O)c(F)c(Nc2ccc(I)cc2F)c2c(=O)n(OC[C@H](O)CO)cnc21	0	0	27	0	52	30	31	20	13	0	
OCCCNc1nccc(-c2c(-c3cccc(C(F)(F)F)c3)nn3cc(C(F)(F)F)ccc23)n1 [GW630813]	0	0	0	0	10	0	11	0	0	0	
COc1ccc(CNC(=O)NC2CCN(c3ccnc(Nc4ccc(F)cc4)n3)C2)cc1 (centres unmarked) [GSK1379706]	6	0	0	0	27	17	7	46	0	12	
COc1cc2ncn(-c3cc(OCCCc4ccccc4)c(C(N)=O)s3)c2cc1OC [GSK205189]	0	0	0	0	15	0	4	0	0	22	
O=C(NCc1cccs1)c1cc(C(=O)c2c(Cl)cccc2Cl)c[nH]1 [GW823670]	0	0	7	0	6	0	0	27	0	8	
Fc1cccc(CSc2nnc(-c3ccc4c(c3)CCO4)o2)c1	32	0	0	0	19	20	0	11	28	8	
O=C(Nc1n[nH]c2nc(-c3ccccc3)c(Br)cc12)C1CC1 [SB-708998]	0	9	0	16	4	0	7	0	6	14	
Cc1cc(Nc2nc(-c3cccc(C)n3)nc3ccccc23)ccn1 [GW872411]	0	0	29	0	0	1	0		0	0	83
COc1ccc(Nc2nccc(N3CCC(NS(=O)(=O)c4ccc(NC(C)=O)cc4)C3)n2)cc1 (centres unmarked) [GSK1379729]	0	2	0	2	11	3	16	7	7	20	
O=c1cc(N2CCOCC2)nc2n(Cc3ccc(F)c(Cl)c3)ccn12 [GSK2297099]	2	0	0	0	17	12	12	35	0	0	
CCCNC(=O)Nc1ccc(Oc2ncnc3ccn(C)c23)cc1	22	0	0	0	13	1	0	8	0	0	
CCc1ccc(-c2ccc3c(c2)-c2nn(C)cc2S(=O)(=O)N3C)cc1	0	0	37	0	0	0	2	1	0	0	
Cc1cccc(-c2cc(-c3c[nH]nc3-c3ccccn3)ccn2)c1 [GW679395]	0	0	0	0	12	0	9		0	0	57
COc1ccc(-n2cnc3c(N)ncnc32)cc1 [SKF-97236]	30	20	1	21	9	0	3	0	23	23	
CCC(=O)c1c(-c2ccccc2)c2cc(Cl)ccc2c(=O)n1Cc1ccc(C(=O)O)cc1	0	0	0	0	0	10	6	11	0	0	
